Bioassay records: PubChem, several laboratories
Rows were chosen to be rich in hits. Some 27% of all compounds tested hit in one or more screens of this group.
CYP2C19 act = activators of human cytochrome P450 2C19; P33261; recombinant CYP2C19, luciferin-H EGE luminescence; hits give high values; 0 = fully inhibited enzyme, 1 = untreated enzyme; AID 1025; 96,000 tested, under 10 active; activation factor at 5 µM;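 active means activation factor of at least 2 at 5 µM in the primary screen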
Target sequence (P33261 whole entry, looked up): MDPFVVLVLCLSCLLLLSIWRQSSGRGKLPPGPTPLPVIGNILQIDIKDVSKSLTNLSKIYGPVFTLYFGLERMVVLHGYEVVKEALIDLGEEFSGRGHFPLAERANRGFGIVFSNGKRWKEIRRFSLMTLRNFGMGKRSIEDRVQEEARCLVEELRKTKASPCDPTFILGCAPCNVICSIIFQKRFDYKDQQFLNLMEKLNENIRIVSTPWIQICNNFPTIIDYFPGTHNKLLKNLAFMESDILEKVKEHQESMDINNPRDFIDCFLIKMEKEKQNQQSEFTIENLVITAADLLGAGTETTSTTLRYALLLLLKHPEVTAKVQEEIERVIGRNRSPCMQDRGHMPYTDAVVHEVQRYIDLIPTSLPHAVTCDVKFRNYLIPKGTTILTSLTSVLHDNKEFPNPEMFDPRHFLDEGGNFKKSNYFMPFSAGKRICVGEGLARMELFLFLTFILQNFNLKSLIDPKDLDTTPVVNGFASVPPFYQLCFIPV
CYP2C9 act = CYP2C9 (human) activation; recombinant CYP2C9, luciferin-H conversion, luminescence; hits give high values; factor 1 = untreated enzyme, 0 = blocked; activation factor at 5 µM; AID 1024; 96,000 tested, 1.4% active; P11712;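 active means activation factor of 2 or more for CYP2C9 at a 5 µM dose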
CYP2C19 inhib = blocks human cytochrome P450 2C19 | inhibition, % at 5 µM | AID 778 | P33261 | CYP2C19 Supersomes, luciferin-H EGE luminescence, 30 min | 96,000 tested, 21% active;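 active means CYP2C19 inhibition above a set limit at 5 µM in the primary screen, cut at about 50% in these data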
CYP2C9 inhib = inhibitors of human CYP2C9. CYP2C9 Supersomes, luciferin-H conversion, luminescence. inhibition, % at 5 µM. 96,000 tested, 20% active;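 active means blocking of liver enzyme CYP2C9 beyond about 50% at 5 µM, limit read from the data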
Cav3 T inh = inhibitors of human Cav3.2 T-type calcium channel. O95180. Cav3.2-expressing cells, Fluo-4 calcium fluorescence FDSS; hits give low values. 100,000 tested, 4% active. B-score at 10 µM;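 active means single-dose well whose peak fluorescence ratio is a statistical outlier from its plate by either plate-standardised score or position-corrected B-score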
A number is an active result; – = inactive; · = not tested or not shown.

SMILES	CYP2C19 act	CYP2C9 act	CYP2C19 inhib	CYP2C9 inhib	Cav3 T inh
CCn1c(Cc2ccccc2)nnc1SCC(=O)Nc1nc(C)cs1	·	·	·	·	–
CC(c1nc2ccccc2c(=O)[nH]1)N1CCN(C)CC1 (stereo unspecified)	–	–	–	–	–
Cc1nc(SCc2ccc(Br)cc2)[nH]c(=O)c1C	–	–	–	–	–
CCn1c(SC(C)C)nnc1-c1cc(-c2ccccc2)sc1N	·	·	·	·	-3.7
O=C1c2ccccc2S(=O)(=O)N1CC(O)COc1ccc(Br)cc1 (stereo unspecified)	–	–	99.7	69.4	–
CCOc1ccc(N(CC(=O)N/N=C/c2cc([N+](=O)[O-])ccc2Cl)S(C)(=O)=O)cc1	–	–	–	–	–
Cc1ccc(S(=O)(=O)Nc2cccc(C(=O)Nc3cc(C)ccn3)c2)cc1	–	–	–	–	–
CCOc1ccc(CC(=O)Nc2sc(Cc3ccccc3)cc2C(N)=O)cc1OCC	–	–	–	–	–
O=C1CC(=O)CC(c2ccccc2Cl)C1	·	·	·	·	–
O=C(O)CCCC(=O)NCCc1ccncc1	–	–	–	–	–
Cc1ccc2cc(/C=C3\N=C(c4ccccc4)OC3=O)c(N3CCOCC3)nc2c1	–	–	–	–	-6.55
CCOC(=O)C(CC)(CC)C(=O)/C=C/c1ccc(Br)cc1	–	–	–	–	–
COc1ccc(C2C(C#N)=C(/N=C/N3CCN(C)CC3)OC3=C2C(=O)CC(C)(C)C3)cc1 (stereo unspecified)	–	–	51.3	53.0	–
COc1cc(OC)cc(-c2nnc(SCC(=O)N3CCCCC3)o2)c1	–	–	–	–	–
O=C1CN(C(=O)COc2ccccc2)CCN1	·	·	·	·	–
O=C(c1cc(-c2ccncc2)nc2ccc(Cl)cc12)N1CCN(C(=O)C2CCCO2)CC1 (stereo unspecified)	–	–	–	74	–
Cc1ccc(N2C(=O)CC(Sc3ncn[nH]3)C2=O)cc1C (stereo unspecified)	–	–	–	–	–
COc1ccc(NC(=S)Nc2ccccc2F)c(OC)c1	–	–	–	–	–
O=C(Nc1ccc(Cl)cc1)C1CCC(=O)N1Cc1ccccc1Cl (stereo unspecified)	–	–	79	91	–
O=C(CSc1nnnn1-c1ccccc1)N1CCc2ccccc2C1	–	–	65	–	–
CN(Cc1nc(-c2cccnc2)no1)S(=O)(=O)c1ccc(Br)cc1	–	–	–	–	–
Cc1nc2ccccc2c(=O)n1NC(=O)c1c(O)c2c(n(CC(C)C)c1=O)CCCC2	·	·	·	·	-10.7
O=[N+]([O-])c1ccccc1/C=C/C=N/n1c(-c2ccc(Cl)cc2)n[nH]c1=S	–	–	–	58	–
COc1ccccc1N1CCN(C(=O)c2sc3nc(-c4ccc(F)cc4)cn3c2C)CC1	–	–	–	50	·
COc1cccc(-n2nnnc2SCC(=O)N2CCCc3ccccc32)c1	–	–	52	–	–
COc1ccc(OC)c(C2CC(=O)N3CN(c4cccc(Cl)c4)CSC3=C2C#N)c1 (stereo unspecified)	–	–	70.1	90.4	–
COc1ccc(S(=O)(=O)n2ccnc2)c2cccnc12	–	–	56	53	–
CCNC(=O)C(C)Sc1ccc(Cl)cc1 (stereo unspecified)	–	–	–	–	–
O=C(CSc1nnc(-c2ccco2)n1Cc1ccccc1)OC1CCCCC1	–	–	–	–	-6.2
